The full list was thinned out, with hits kept by preference.
TTR transcr act: TTR transcription activation, primary screen; SH-SY5Y TTR promoter Gaussia luciferase, luminescence; 100% = recombinant luciferase protein wells; activation, % at 16.7 µM; actives 1.3% (n = 92,000);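 active = activation above the mean of all tested compounds plus 3 SD, cut at about 9.5% in these data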;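 also: cells exposed to compounds for one day before reading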
TTR inh HuH7: counter-screen for TTR activators: TTR transcription inhibitors in HuH7 cells; HuH7 TTR promoter-Gaussia luciferase reporter, luminescence; shares compounds with TTR transcr act; actives 4% (n = 1,100); inhibition, % at 16.7 µM;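 active = average inhibition above the solvent-only control wells' mean plus 3 SD, cut at about 15% in these data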;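 also: inhibitors lower well luminescence so higher value means more inhibition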
TTR act confirm: human TTR transcription activation, confirmation | 1,100 tested, under 10 active | AID 1117280 | SHSY5Y TTR promoter Gaussia luciferase, luminescence; 100% = purified Lucia enzyme wells, no cells | shares compounds with TTR transcr act | activation, % at 16.7 µM;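 active = mean activation above a set limit taken from the earlier primary screen, cut at about 11% in these data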
A number is an active result; – = inactive.

SMILES | TTR transcr act | others
COc1ccc(S[C@]2(C(=O)N3CCOCC3)CC(=O)N(c3ccsc3)[C@@H]2c2ccc(OC)cc2)cc1 | –
COc1cc(-c2n[nH]c(=S)n2-c2ccccc2C(F)(F)F)cc(OC)c1OC | 9.9 | TTR inh HuH7=–;TTR act confirm=–
O=C(NCCc1ccccc1)OCc1cn(-c2ccc(F)c(F)c2)nn1 | –
COC(=O)c1ccc(NC(=O)CCN2CCN(CCC(=O)Nc3ccc(C(=O)OC)cc3)CC2)cc1 | –
CCCC/C=C1/[C@@H](CC)N(Cc2ccc(OC)cc2OC)C2=N[C@@H](c3ccccc3)CC(=O)N21 | –
NC(=O)c1ccccc1N/C=C1\CCCCC1=O | –
Cc1ccc(S(=O)(=O)N2c3ccccc3C[C@H]2CCC(=O)c2ccccc2)cc1 | –
CC(C)[C@H](NC(=O)N1CC(=O)Nc2ccccc21)C(=O)N[C@@H](Cc1ccccc1)C(=O)O | –
CC(=O)c1cccc(NC(=O)CN(c2ccccc2)S(C)(=O)=O)c1 | 12 | TTR inh HuH7=–;TTR act confirm=–
COC(=O)c1ccc2cn[nH]c2c1 | –
CC1CCC(=O)N(CCOc2ccccc2)CC1 (stereo not given) | –
COc1ccc(Cn2ccc3ccc(-c4ccc5ccn(C(=O)c6ccccc6OC)c5c4)cc32)cc1 | –
CCN1CCN(S(=O)(=O)c2ccc3c(c2)NC(=O)CS3)CC1 | –
COC(=O)[C@]12C[C@H](CC(=O)NCc3ccc(OC)c(OC)c3)C(=O)N(Cc3ccc(Cl)cc3Cl)C1=C[C@H](C(C)C)O[C@@H]2C1CC1 | –
C/C(=N\O)c1ccn(S(=O)(=O)c2ccc(Cl)cc2)c1 | 26 | TTR inh HuH7=–;TTR act confirm=–
O=[N+]([O-])c1cccc(-c2noc(-c3ccco3)n2)c1 | 11.8 | TTR inh HuH7=14.6;TTR act confirm=–
CCSc1nc2ccccc2n1S(=O)(=O)c1ccccc1 | 30.5 | TTR inh HuH7=–;TTR act confirm=–
COC(=O)c1cc(OC)nc(OC)c1 | 16 | TTR inh HuH7=–;TTR act confirm=–
CCOc1ccc(C(NC(=O)/C=C/c2ccco2)c2ccc(OC)c(OC)c2)cc1 (stereo not given) | –
COc1cccc(C(=O)N2CCC[C@H]2C(=O)N2CCC[C@H]2C(=O)N[C@@H](C)c2ccccc2)c1 | –
COC(=O)N[C@H]1CC=C[C@@H]1Cc1cccc(Oc2ccccc2)c1 | –
Cn1cccc1[C@]1(O)C(=O)Nc2ccc(F)cc21 | –
COC(=O)CNC(=O)[C@H](Cc1ccccc1)NC1(C(=O)NCCc2c[nH]c3ccccc23)CCCCC1 | –
COC(=O)C1CN(CCO)CCS(=O)(=O)N1Cc1cn(Cc2ccc(C)cc2)nn1 (stereo not given) | –
COc1ccc(/C=N/n2c(C)nnc2C)c(OC)c1OC | 10 | TTR inh HuH7=–;TTR act confirm=–
SMILES | TTR transcr act | others
COc1ccc(CCNC(=O)c2cnn(-c3ccccc3)c2N)cc1OC | –
O=S(=O)(N[C@H]1CCCC[C@@H]1N1CCOCC1)c1ccc(Cl)cc1 | –
COC(=O)[C@]12C[C@H](CC(=O)N3CCC(c4ccccc4)CC3)C(=O)N(Cc3ccc(Cl)cc3Cl)C1=C[C@H](C1CCCC1)O[C@@H]2C | –
COCCCNC(=O)c1ccc(Cn2c(=O)c3ccccc3n(Cc3ccc(C(C)C)cc3)c2=O)cc1 | –
CCc1c(C2(O)CCCCC2)[nH]c2cnccc12 | 13 | TTR inh HuH7=–;TTR act confirm=–
Cc1cccc(NC(=O)c2nc[nH]c2C(=O)N[C@@H](C)c2ccccc2)c1 | –
COP(=O)(O)C(C)NC(=O)OCc1ccccc1 (stereo not given) | –
COc1ccc(Cn2ccc3ccc(-c4ccc5ccn(C(=O)c6cccc(OC)c6)c5c4)cc32)cc1 | –
CN1C2=NC(c3ccc4ccccc4c3)CC(=O)N2/C(=C\c2ccccc2)C1c1ccccc1C(F)(F)F (stereo not given) | –
CCCC1CCC2(CC1)CCC2OC(=S)Nc1cccc(I)c1 (stereo not given) | –
CCC(C)C(=O)Nc1ccc(OC)cc1OC (stereo not given) | –
Cc1ccc(C(=O)c2ccccc2C(=O)OCC(=O)Nc2cccc([N+](=O)[O-])c2)cc1 | –
Cn1c(NC2=NC3(CCCC3)C3=C(CCCC3=O)N2)nc2ccccc21 | –
Cc1ccc(N2C(=O)[C@@H]3C(C(=O)CN4C(=O)c5ccccc5C4=O)=NN[C@@H]3C2=O)c(C)c1 | –
COc1ccc(C(=O)Nc2cc(C(=O)O)cc(C(=O)O)c2)cc1Cl | –
O=C(Nc1ccccc1)N(CCc1nc2ccccc2[nH]1)C1CCCC1 | –
CC(C)(C)OC(=O)N[C@@H]1C=CC(=O)C1 | –
c1ccc(CNC23CC4CC(CC(C4)C2)C3)nc1 | –
COc1ccc(CNC2CCC23CCC(C)CC3)cc1 (stereo not given) | –
Cc1ccc2nc3sc(C(=O)N4CCN(C)CC4)cc3cc2c1 | –
COC(=O)[C@]12C[C@H](CC(=O)NCc3cccc(C(F)(F)F)c3)C(=O)N(Cc3ccccc3)C1=C[C@H](COCc1ccccc1)O[C@@H]2C | –
CCCCN1C[C@@H]2CSCCS(=O)(=O)N2C1=O | –
Nc1c(C(=O)Nc2ccccc2F)sc2nc(-c3ccco3)ccc12 | –
O=C(CN1C(=O)NC2(CCCCC2)C1=O)Nc1ccc(N2CCCCC2)cc1 | 10.4 | TTR inh HuH7=–;TTR act confirm=–
CCOC(=O)C1CCN(C(=O)CN(c2ccc3c(c2)OCO3)S(C)(=O)=O)CC1 | 17.6 | TTR inh HuH7=–;TTR act confirm=–
SMILES | TTR transcr act | others
CC(C)(C)NC(=O)[C@@H](c1cccnc1)N(C(=O)c1ccco1)c1ccc(C(C)(C)C)cc1 | –
Cc1cn([C@H]2C[C@H](O)[C@@H](CNC(=O)[C@H]3CCC(=O)N3)O2)c(=O)[nH]c1=O | –
O=C1CN(C(=O)NCC(=O)N[C@H](C(=O)O)c2ccccc2)c2ccccc2N1 | –
CCC[C@H]1[C@@H](NC(=O)C2CCC2)CC[C@@]23CCCN2C(=O)CCC[C@@H]13 | –
O=c1ccc(=O)n(-c2ccccc2)[nH]1 | –
O=C(Nc1ccc2c(c1)OCCO2)C(C1CC1)n1c(=O)c(-c2cc3ccccc3[nH]2)nc2ccccc21 (stereo not given) | –
O=C(Cc1cc(=O)[nH][nH]1)N/N=C/c1ccccc1Cl | –
O=C(CCC1=NS(=O)(=O)c2ccccc2N1)NC1CCCCCCC1 | –
COC(=O)c1ccccc1NC(=O)NC1CCCC1 | 15 | TTR inh HuH7=–;TTR act confirm=–
CC1C(=O)N(Cc2cn(CCC3OCCO3)nn2)CCS(=O)(=O)N1Cc1ccc(-c2ccncc2)cc1 (stereo not given) | –
COc1ccc(NC(=O)c2cccc([N+](=O)[O-])c2)cc1 | –
CCC(OC(=O)c1ccco1)C(=O)NCc1ccc(OC)cc1 (stereo not given) | –
COc1cc(-n2c(-c3ccccc3)n[nH]c2=S)c(OC)cc1Cl | –
C=CCN1C(=O)[C@H](CC(=O)NCc2cccc(C(F)(F)F)c2)[C@@]2(C(=O)OCC)CCCC=C12 | –
COC(=O)CSc1ccc(C#N)c(SCC(=O)OC)c1 | –
COc1cc(-c2ccccc2)nc2ccccc12 | –
